Test results as given in the supplement of paper PMC11732987, “Enantioselective OTUD7B fragment discovery through chemoproteomics screening and high-throughput optimisation” (Communications Chemistry, 2025).

Legend:
Test in all cases: log2 ratio of Biotin-Ahx-Ub-VS probe labelling (fragment/DMSO); higher = less target engagement (more negative = stronger competition), active = hit call of the paper (q ≤ 0.05, log2 ratio ≤ -1)
Settings in all cases: compound concentration: 200 uM; treatment time: 3 h
[1] = molecular target: T1, ALG13 (UniProt Q9NP73)
T1 sequence (whole entry): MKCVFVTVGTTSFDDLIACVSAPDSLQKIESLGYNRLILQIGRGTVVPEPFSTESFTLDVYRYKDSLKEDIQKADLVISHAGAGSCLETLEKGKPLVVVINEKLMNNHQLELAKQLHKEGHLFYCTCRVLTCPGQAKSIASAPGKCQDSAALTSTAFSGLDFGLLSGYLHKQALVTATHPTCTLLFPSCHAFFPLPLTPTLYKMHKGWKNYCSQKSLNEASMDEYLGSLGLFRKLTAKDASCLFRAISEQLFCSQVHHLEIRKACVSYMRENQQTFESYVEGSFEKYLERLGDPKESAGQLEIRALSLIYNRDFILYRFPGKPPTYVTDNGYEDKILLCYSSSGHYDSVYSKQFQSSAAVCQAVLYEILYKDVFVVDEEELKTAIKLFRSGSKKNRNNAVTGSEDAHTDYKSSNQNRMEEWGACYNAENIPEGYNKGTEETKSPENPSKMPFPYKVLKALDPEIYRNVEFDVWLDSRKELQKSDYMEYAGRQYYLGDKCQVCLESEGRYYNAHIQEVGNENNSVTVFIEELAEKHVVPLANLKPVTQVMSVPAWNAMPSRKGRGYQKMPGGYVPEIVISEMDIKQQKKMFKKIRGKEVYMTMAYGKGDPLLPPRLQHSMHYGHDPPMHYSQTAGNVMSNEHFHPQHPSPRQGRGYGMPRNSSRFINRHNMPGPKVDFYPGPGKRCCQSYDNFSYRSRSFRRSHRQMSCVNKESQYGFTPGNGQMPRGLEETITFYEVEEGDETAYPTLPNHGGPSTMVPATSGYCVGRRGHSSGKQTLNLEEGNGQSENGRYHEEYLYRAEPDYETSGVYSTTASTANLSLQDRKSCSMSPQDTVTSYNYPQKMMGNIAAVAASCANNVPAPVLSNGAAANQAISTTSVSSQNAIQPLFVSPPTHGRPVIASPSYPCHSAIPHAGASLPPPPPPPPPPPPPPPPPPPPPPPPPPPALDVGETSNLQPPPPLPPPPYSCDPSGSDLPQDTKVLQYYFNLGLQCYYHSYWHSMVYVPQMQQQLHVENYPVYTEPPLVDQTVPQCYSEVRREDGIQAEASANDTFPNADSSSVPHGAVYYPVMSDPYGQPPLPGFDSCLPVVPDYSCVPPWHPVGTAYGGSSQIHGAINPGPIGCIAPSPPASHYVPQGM
How it was run: (§1)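 HEK293T lysate (495 µg per sample, in Tris/CHAPS/IGEPAL buffer with protease inhibitors) was exposed in triplicate for 3 h to fragment at 200 µM or to vehicle, then to Biotin-Ahx-Ub-VS at 0.5 µM final for 1 h. Labelled DUBs were enriched on NeutrAvidin, digested with LysC and trypsin, and analysed by diaPASEF LC-MS/MS. Spectronaut label-free quantities were normalised to the global median, and values are average log2 ratios of fragment over vehicle from an unpaired t-test. Only proteins with ≥2 unique peptides were used.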

[2] = molecular target: ATXN3 (UniProt P54252)
How it was run: as §1

[3] = molecular target: T2, BAP1 (UniProt Q92560)
T2 sequence (whole entry): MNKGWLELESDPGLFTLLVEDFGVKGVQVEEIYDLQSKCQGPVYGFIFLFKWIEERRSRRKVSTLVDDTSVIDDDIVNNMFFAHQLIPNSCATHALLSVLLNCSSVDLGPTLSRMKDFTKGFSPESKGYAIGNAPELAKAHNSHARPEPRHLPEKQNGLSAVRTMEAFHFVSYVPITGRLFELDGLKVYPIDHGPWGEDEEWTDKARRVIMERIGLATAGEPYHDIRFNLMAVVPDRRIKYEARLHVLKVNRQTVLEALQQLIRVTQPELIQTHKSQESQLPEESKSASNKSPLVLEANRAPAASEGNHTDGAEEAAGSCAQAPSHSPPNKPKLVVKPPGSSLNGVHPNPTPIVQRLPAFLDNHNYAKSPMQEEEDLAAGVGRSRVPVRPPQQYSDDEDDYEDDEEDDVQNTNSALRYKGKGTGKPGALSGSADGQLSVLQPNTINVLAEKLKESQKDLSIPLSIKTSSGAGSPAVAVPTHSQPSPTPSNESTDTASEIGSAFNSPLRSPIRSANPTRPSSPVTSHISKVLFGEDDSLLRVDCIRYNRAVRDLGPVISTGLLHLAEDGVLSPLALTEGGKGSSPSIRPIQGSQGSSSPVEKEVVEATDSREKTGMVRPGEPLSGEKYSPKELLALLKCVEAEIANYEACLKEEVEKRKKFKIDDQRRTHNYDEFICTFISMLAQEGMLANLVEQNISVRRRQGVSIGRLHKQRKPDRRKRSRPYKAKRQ
How it was run: as §1

[4] = molecular target: EIF3F (UniProt O00303)
How it was run: as §1

[5] = molecular target: EIF3H (UniProt O15372)
How it was run: as §1

[6] = molecular target: T3, FAM105A (UniProt Q9NUU6)
T3 sequence (whole entry): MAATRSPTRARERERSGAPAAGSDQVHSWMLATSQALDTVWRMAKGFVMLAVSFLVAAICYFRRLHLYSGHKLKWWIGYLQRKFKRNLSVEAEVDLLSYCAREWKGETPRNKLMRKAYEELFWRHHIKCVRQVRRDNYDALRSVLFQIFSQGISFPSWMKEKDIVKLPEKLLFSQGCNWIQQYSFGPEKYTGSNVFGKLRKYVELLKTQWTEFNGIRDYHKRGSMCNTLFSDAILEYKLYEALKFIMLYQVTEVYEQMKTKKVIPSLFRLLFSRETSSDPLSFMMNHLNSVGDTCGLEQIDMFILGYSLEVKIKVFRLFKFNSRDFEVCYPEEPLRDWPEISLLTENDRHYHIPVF
How it was run: as §1

[7] = molecular target: OTUB1 (UniProt Q96FW1)
How it was run: as §1

[8] = molecular target: T4, OTUD4 (UniProt Q01804)
T4 sequence (whole entry): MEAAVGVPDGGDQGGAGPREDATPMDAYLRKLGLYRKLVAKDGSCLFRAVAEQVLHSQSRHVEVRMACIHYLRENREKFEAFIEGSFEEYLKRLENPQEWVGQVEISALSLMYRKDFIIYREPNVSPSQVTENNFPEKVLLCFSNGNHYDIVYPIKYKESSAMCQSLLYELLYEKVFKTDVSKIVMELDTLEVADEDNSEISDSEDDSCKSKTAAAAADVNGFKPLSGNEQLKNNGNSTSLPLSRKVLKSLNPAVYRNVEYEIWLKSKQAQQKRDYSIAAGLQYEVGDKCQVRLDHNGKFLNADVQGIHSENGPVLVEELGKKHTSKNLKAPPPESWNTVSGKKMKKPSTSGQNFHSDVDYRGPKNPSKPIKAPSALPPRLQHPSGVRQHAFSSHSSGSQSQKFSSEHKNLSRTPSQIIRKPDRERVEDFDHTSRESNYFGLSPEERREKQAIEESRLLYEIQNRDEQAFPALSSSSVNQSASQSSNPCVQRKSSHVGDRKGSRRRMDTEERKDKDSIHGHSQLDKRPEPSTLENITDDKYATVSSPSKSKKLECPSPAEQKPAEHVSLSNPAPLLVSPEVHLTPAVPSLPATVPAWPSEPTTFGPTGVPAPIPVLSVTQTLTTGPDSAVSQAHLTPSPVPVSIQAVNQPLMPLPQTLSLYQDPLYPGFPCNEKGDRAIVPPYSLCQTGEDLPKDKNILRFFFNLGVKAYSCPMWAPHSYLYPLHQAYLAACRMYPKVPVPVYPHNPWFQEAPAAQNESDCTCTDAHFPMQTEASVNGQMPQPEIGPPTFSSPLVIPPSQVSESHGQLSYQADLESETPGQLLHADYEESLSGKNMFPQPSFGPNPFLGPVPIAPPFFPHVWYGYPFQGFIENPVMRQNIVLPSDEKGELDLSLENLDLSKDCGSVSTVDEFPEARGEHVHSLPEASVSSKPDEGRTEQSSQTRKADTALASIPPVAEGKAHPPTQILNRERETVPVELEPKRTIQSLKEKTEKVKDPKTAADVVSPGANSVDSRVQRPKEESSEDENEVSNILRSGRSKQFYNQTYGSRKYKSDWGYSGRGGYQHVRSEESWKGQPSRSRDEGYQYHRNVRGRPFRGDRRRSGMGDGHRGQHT
How it was run: as §1

[9] = molecular target: T5, OTUD5 (UniProt Q96G74)
T5 sequence (whole entry): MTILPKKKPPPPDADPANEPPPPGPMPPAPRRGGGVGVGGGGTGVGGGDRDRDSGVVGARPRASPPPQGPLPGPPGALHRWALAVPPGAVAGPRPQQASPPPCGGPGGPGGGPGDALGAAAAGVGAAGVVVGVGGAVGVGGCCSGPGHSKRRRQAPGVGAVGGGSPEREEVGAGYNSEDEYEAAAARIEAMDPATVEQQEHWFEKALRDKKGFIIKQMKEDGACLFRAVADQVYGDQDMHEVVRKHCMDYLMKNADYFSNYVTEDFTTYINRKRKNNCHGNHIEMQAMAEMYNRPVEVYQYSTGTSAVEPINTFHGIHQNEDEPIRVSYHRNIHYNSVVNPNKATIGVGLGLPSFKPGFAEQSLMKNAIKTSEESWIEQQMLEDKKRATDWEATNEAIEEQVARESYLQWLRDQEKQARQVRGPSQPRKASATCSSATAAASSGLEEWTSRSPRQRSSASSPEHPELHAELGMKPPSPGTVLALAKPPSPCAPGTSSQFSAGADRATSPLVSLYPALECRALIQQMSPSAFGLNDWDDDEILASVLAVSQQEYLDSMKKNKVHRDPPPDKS
How it was run: as §1

Measured: log2 ratio of Biotin-Ahx-Ub-VS probe labelling

Chain of EIF3H (O15372 whole entry): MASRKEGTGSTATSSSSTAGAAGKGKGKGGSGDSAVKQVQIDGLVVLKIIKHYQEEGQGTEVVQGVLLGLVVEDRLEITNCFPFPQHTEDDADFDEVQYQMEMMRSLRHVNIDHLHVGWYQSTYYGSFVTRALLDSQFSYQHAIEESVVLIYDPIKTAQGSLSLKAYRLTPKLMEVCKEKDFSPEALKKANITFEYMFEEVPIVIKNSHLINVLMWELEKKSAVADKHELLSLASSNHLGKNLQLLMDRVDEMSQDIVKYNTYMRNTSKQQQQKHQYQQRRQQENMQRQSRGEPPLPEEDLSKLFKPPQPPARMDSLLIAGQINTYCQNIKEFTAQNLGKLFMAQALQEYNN
Chain of ATXN3 (P54252 whole entry): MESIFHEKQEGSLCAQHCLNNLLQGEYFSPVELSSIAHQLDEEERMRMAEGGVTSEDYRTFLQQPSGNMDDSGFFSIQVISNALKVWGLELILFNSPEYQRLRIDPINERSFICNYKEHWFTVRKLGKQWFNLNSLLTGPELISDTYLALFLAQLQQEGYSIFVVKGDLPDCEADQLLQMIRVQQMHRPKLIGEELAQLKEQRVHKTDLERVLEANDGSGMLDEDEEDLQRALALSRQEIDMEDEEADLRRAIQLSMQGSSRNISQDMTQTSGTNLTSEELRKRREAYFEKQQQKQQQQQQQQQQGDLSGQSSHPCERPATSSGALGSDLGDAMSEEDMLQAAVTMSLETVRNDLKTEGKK
Chain of OTUB1 (Q96FW1 whole entry): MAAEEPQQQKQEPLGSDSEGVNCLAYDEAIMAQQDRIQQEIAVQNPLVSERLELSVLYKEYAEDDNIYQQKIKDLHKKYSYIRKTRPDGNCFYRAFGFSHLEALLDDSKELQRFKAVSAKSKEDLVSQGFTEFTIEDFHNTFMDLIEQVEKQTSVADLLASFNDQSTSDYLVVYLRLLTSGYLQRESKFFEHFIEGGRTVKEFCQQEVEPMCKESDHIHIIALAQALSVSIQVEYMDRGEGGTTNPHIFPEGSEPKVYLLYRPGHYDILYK
Chain of EIF3F (O00303 whole entry): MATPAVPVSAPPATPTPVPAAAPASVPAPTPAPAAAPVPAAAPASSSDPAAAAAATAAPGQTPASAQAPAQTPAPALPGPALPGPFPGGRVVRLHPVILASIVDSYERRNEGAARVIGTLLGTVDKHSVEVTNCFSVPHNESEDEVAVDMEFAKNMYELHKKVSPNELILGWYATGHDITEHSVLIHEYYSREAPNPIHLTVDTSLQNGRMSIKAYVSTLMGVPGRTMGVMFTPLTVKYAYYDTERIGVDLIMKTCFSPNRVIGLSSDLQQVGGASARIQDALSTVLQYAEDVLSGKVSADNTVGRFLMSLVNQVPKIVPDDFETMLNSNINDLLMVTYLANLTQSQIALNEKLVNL

O=C(CCl)N1CCC(c2ccn[nH]2)C1 (centres undefined)
inactive: [1] -0.443 | [2] -0.622 | [3] -0.721 | [4] -0.232 | [5] 0.0161 | [6] -0.198 | [7] -0.156 | [8] -0.303 | [9] -0.376
